Positions count from the first letter of the chain named.
Tests used:
Assay in all cases: protein-binding microarray (PBM); PBM: ~300 nM protein, 6 mM HEPES pH 7.8, 80 mM KCl, 0.5 mM EDTA, 0.5 mM EGTA, 6% glycerol, 35 ng/ul poly-dIdC, 1% milk, 1 h, room temperature; Ap Aiptasia and Nv Nematostella (sea anemones) / Co Capsaspora / Aq Amphimedon (sponge) / Dm Drosophila / Hu human; RHD is the Rel homology domain; high values mean tight binding
Details in all cases: dsDNA, one strand shown
GST-Ap-NF-kB RHD = molecular target: T1, GST-Ap-NF-kB RHD (Exaiptasia pallida (Aiptasia), UniProt A0A913YAJ5 2-422)
T1 sequence: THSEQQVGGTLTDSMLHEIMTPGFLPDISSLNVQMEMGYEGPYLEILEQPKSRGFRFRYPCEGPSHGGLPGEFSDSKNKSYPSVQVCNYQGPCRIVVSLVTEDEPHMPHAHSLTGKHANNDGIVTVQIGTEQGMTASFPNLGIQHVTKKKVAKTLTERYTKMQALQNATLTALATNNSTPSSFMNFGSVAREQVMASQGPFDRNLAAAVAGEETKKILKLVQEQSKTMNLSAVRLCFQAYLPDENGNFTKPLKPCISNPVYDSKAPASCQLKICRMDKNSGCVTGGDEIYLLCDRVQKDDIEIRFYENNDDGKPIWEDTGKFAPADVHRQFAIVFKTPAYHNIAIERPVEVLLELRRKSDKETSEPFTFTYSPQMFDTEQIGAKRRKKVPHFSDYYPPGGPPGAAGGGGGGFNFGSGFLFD

[1] = molecular target: T2, GST-Nv-NF-kB (Cys allele) (Nematostella vectensis, UniProt E5G601 2-411)
T2 sequence: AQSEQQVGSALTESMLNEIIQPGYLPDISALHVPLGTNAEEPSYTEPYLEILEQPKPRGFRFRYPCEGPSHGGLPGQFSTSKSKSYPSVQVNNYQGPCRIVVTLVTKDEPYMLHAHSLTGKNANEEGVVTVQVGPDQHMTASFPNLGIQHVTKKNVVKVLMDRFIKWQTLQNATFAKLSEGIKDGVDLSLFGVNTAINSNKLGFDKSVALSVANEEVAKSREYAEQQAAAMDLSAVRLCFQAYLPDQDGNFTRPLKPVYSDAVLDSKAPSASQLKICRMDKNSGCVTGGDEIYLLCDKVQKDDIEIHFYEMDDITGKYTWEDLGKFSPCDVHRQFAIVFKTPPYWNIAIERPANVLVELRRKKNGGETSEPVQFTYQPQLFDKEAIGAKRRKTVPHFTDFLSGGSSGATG

[2] = molecular target: T3, GST-Nv-NF-kB (Ser allele) (Nematostella vectensis, UniProt A7UNT2 2-411)
T3 sequence: T2 sequence with Q21R, C66S, S207N, E215Q, V217A, E225K, A268E, D399E

GST-Co-NF-kB = molecular target: T4, GST-Co-NF-kB (Capsaspora owczarzaki, UniProt F1ARL5 200-546)
T4 sequence: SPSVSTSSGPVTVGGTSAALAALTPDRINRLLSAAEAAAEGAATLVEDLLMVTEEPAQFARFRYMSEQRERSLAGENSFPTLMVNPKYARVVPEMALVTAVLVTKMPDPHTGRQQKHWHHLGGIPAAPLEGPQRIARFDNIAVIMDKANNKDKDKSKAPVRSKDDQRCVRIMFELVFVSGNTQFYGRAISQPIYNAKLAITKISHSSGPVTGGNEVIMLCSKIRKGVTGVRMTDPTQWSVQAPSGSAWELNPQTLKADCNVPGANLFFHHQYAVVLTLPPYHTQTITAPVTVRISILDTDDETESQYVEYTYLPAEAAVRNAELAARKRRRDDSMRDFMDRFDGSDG

GST-Dm-Relish = molecular target: T5, GST-Dm-Relish (Drosophila melanogaster, UniProt Q94527 99-473)
T5 sequence: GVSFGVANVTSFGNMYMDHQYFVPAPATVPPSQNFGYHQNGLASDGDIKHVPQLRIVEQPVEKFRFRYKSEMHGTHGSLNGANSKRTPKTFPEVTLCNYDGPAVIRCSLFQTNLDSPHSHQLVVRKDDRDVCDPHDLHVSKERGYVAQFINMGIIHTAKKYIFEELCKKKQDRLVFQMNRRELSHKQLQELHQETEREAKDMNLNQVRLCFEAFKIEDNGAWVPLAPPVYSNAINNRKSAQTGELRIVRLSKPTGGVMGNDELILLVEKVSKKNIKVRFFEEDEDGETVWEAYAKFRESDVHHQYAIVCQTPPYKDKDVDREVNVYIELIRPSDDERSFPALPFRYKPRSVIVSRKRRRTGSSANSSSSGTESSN

GST-Aq-NF-kB = molecular target: T6, GST-Aq-NF-kB (Amphimedon queenslandica, UniProt A9Y5G7 2-389)
T6 sequence: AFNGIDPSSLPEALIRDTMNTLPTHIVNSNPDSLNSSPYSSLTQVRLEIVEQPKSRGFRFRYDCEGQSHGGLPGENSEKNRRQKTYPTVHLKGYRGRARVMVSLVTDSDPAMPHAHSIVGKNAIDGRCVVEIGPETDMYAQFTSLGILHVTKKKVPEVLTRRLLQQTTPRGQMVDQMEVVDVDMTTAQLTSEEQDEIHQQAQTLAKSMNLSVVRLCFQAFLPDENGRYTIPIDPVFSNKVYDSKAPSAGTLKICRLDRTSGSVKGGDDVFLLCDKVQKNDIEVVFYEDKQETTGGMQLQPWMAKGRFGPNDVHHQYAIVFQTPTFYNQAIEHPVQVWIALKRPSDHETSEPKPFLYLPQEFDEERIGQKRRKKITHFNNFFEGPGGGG

GST-Hu-p50 = GST-Hu-p50 (Homo sapiens, UniProt P19838 7-356)
GST-Hu-p50, sequence (P19838 7-356): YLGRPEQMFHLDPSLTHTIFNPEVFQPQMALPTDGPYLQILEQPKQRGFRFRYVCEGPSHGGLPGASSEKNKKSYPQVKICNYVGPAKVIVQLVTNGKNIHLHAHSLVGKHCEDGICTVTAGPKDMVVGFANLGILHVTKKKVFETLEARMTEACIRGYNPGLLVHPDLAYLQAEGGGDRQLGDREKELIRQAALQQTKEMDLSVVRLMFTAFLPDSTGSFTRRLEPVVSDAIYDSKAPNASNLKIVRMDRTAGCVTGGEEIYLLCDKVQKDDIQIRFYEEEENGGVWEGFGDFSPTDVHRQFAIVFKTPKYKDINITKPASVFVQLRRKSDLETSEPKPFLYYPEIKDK

Row | Sequence | binding signal (GST-Ap-NF-kB RHD) [z-score] | binding signal [1] [z-score] | binding signal [2] [z-score] | binding signal (GST-Co-NF-kB) [z-score] | binding signal (GST-Dm-Relish) [z-score] | binding signal (GST-Aq-NF-kB) [z-score] | binding signal (GST-Hu-p50) [z-score]
1 | CCGATTAACATCACCCGTTCCCCTGATGTTAATCGGGTCTTGATTCGCTTGACGCTGCTG | 5.61 | 4.83 | 6.11 | 4.75 | 1.99 | 3.78 | 3.85
2 | CCGATTAACATCAGGATTTCCCCTGATGTTAATCGGGTCTTGATTCGCTTGACGCTGCTG | 10 | 11.1 | 11.4 | 7.55 | 9.64 | 9.68 | 7.53
3 | CCGATTAACATCAGGGGGAAGTATGATGTTAATCGGGTCTTGATTCGCTTGACGCTGCTG | 5.44 | 6.23 | 7.96 | 8.17 | 5.72 | 5.16 | 5.57
4 | CCGATTAACATCAGGGGACATTATGATGTTAATCGGGTCTTGATTCGCTTGACGCTGCTG | 5.74 | 5.19 | 5.89 | 4.2 | 3.51 | 4.62 | 4.63
5 | CCGATTAACATCAAGATTTCCCCTGATGTTAATCGGGTCTTGATTCGCTTGACGCTGCTG | 8.78 | 10.4 | 13.2 | 9.09 | 6.87 | 7.44 | 7.38
6 | CCGATTAACATCAGGAAAACCCCTGATGTTAATCGGGTCTTGATTCGCTTGACGCTGCTG | 8.2 | 8.89 | 6.66 | 2.41 | 8.77 | 9.24 | 7.4
7 | CCGATTAACATCACCCCCGCCCCTGATGTTAATCGGGTCTTGATTCGCTTGACGCTGCTG | 4.47 | 3.37 | 3.72 | 6.71 | 4.74 | 4.27 | 3.7
8 | CCGATTAACATCAATAAATCCCCTGATGTTAATCGGGTCTTGATTCGCTTGACGCTGCTG | 7.78 | 9.33 | 11.6 | 4.45 | 9.26 | 6.63 | 7.71
9 | CCGATTAACATCAAAAACCCCCATGATGTTAATCGGGTCTTGATTCGCTTGACGCTGCTG | 9.51 | 8.21 | 9 | 3.93 | 9.82 | 7.68 | 7.91
10 | CCGATTAACATCAGGGAATCCCCTGATGTTAATCGGGTCTTGATTCGCTTGACGCTGCTG | 14.7 | 13.7 | 14.6 | 6.28 | 11 | 12.1 | 8.34
11 | CCGATTAACATCAAGATACCCCCTGATGTTAATCGGGTCTTGATTCGCTTGACGCTGCTG | 7.1 | 4.31 | 5.25 | 4.96 | 4.14 | 4.36 | 4.66
12 | CCGATTAACATCAAATTTCCCCTTGATGTTAATCGGGTCTTGATTCGCTTGACGCTGCTG | 8.8 | 10.8 | 13.2 | 7.98 | 7.38 | 8.06 | 7.51
13 | CCGATTAACATCACAACTTTCCCTGATGTTAATCGGGTCTTGATTCGCTTGACGCTGCTG | 3.73 | 5.95 | 6.13 | 4.34 | 2.04 | 5.94 | 4.21
14 | CCGATTAACATCACCCTGGGAAATGATGTTAATCGGGTCTTGATTCGCTTGACGCTGCTG | 1.68 | 1.49 | 1.51 | 3.42 | 1.08 | 1.74 | 2.25
15 | CCGATTAACATCAGGAATCCCCCTGATGTTAATCGGGTCTTGATTCGCTTGACGCTGCTG | 10.9 | 10.2 | 9.39 | 5.73 | 10.2 | 9.58 | 7.57
16 | CCGATTAACATCAAACATCCCCTTGATGTTAATCGGGTCTTGATTCGCTTGACGCTGCTG | 6.4 | 7.13 | 7.29 | 2.37 | 6.75 | 6.17 | 5.4
17 | CCGATTAACATCACCGTCCCCCCTGATGTTAATCGGGTCTTGATTCGCTTGACGCTGCTG | 4.94 | 4.43 | 4.21 | 5.1 | 4.4 | 4.34 | 4.08
18 | CCGATTAACATCAATTTTTCCCGTGATGTTAATCGGGTCTTGATTCGCTTGACGCTGCTG | 3.39 | 4.95 | 6.62 | 6.5 | 2.16 | 4.56 | 3.66
19 | CCGATTAACATCAGGGGGAGATATGATGTTAATCGGGTCTTGATTCGCTTGACGCTGCTG | 5.8 | 5.33 | 6.74 | 8.37 | 2.53 | 4.8 | 5.93
20 | CCGATTAACATCAGGGGAAGACCTGATGTTAATCGGGTCTTGATTCGCTTGACGCTGCTG | 5.91 | 7.98 | 6.51 | 5.23 | 8.75 | 7.72 | 4.98
21 | CCGATTAACATCAGGACAACCCCTGATGTTAATCGGGTCTTGATTCGCTTGACGCTGCTG | 3.21 | 3.16 | 1.17 | 1.02 | 2.63 | 5.78 | 2.98
22 | CCGATTAACATCACAATTTCCCCTGATGTTAATCGGGTCTTGATTCGCTTGACGCTGCTG | 8.29 | 9.4 | 12 | 8.61 | 5.96 | 6.69 | 6.74
23 | CCGATTAACATCAGGGACCCCCCTGATGTTAATCGGGTCTTGATTCGCTTGACGCTGCTG | 8.29 | 5.59 | 4.4 | 2.66 | 9.78 | 8.21 | 5.07

From paper PMC5700166
